Test results published in PubChem BioAssay.
Values joined by “and” are separate entries in the source; they are usually repeats but may differ in a detail not shown here. Equal values may be shown once. A structure can be active in one record and inactive in another. Active and inactive are the calls of the source.

What was measured:
[1] = test system: PRMT1 (protein arginine N-methyltransferase 1); assay: PRMT1 binders on small-molecule microarrays, primary screen, biochemical, small-molecule microarray, 635 nm fluorescence (AID 1088); details: small-molecule microarray binding, higher = more signal;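 note: binding of Prmt1 protein to compounds spotted on small-molecule microarray slides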
[2] = yeast growth modulation, basal conditions, primary screen, YJM789 clinical isolate, OD600, 24 h (AID 1089);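 note: growth of clinical yeast isolate S. cerevisiae YJM 789 seeded 1000 cells per well; test concentration not given here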; details: S. cerevisiae YJM789 growth, higher = more signal, called active from +8 up or from −8 down
[3] = fission yeast growth modulation, primary screen, strain 972, OD600, 24 h, no modulator (AID 1090);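 note: basal condition with compound alone and no growth modifier present; test concentration not given here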; details: S. pombe 972 growth, higher = more signal, called active from +8 up or from −8 down
[4] = S. cerevisiae growth modulation with rapamycin, primary screen, strain BY4716, OD600, 96 h (AID 1091); details: higher = more signal, called active from +8 up or from −8 down; note: test concentration not given here
[5] = target: Torsin-1A-interacting protein 2 (Homo sapiens) (UniProt Q8NFQ8); assay: LULL1 binders on small-molecule microarray, primary screen, cell lysate, human LULL1 lysate, 635/667 nm fluorescence (AID 1092); details: hLULL1 lysate binding, 635 nm fluorescence, higher = more signal;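 note: probe is lysate of COS7 cells overexpressing human LULL1; score merges per-feature 667 nm fluorescence with signal-to-noise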
Chain of Torsin-1A-interacting protein 2 (Homo sapiens) (Q8NFQ8 whole entry, looked up): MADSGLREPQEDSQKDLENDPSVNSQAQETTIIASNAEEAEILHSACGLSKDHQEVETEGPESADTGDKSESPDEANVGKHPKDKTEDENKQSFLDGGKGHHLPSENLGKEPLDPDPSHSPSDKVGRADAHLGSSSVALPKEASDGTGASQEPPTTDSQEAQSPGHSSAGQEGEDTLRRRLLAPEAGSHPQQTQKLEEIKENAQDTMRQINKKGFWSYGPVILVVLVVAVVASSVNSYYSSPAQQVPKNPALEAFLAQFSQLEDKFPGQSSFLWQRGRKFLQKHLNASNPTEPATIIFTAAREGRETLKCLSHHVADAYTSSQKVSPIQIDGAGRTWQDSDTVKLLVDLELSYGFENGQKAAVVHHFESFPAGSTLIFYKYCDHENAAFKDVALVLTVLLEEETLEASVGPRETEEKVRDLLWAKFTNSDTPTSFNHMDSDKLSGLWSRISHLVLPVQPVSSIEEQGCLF

[6] = E. coli growth modulation, two-sided OD650, primary screen, E. coli filamentation project, strain DRC41, 24 h (AID 1093); details: OD650, 24 h, higher = more signal, called active from +8 up or from −8 down;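 note: MC1000 strain lacking acrAB efflux and sulA so SOS filamentation is blocked; test concentration not given here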
[7] = small-molecule microarray binders of probe aLefty2, primary screen, biochemical, biotinylated probe, 635/667 nm fluorescence (AID 1094); details: higher = more signal;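 note: score merges spot fluorescence near 667 nm with spot signal-to-noise ratio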
[8] = test system: Noggin (protein binding on small-molecule microarray); assay: Noggin binders on small-molecule microarray, primary screen, biochemical, 635/667 nm fluorescence (AID 1095); details: 635 nm fluorescence, higher = more signal;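 note: score merges 667 nm feature fluorescence with signal to noise over triplicate slides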
[9] = target: Neurogenic locus notch homolog protein 3 (Homo sapiens) (UniProt Q9UM47); assay: NOTCH3 binders on small-molecule microarray, primary screen, biochemical, 635/667 nm fluorescence (AID 1096); details: NOTCH3 binding, 635 nm fluorescence, higher = more signal
Chain of Neurogenic locus notch homolog protein 3 (Homo sapiens) (Q9UM47 whole entry, looked up): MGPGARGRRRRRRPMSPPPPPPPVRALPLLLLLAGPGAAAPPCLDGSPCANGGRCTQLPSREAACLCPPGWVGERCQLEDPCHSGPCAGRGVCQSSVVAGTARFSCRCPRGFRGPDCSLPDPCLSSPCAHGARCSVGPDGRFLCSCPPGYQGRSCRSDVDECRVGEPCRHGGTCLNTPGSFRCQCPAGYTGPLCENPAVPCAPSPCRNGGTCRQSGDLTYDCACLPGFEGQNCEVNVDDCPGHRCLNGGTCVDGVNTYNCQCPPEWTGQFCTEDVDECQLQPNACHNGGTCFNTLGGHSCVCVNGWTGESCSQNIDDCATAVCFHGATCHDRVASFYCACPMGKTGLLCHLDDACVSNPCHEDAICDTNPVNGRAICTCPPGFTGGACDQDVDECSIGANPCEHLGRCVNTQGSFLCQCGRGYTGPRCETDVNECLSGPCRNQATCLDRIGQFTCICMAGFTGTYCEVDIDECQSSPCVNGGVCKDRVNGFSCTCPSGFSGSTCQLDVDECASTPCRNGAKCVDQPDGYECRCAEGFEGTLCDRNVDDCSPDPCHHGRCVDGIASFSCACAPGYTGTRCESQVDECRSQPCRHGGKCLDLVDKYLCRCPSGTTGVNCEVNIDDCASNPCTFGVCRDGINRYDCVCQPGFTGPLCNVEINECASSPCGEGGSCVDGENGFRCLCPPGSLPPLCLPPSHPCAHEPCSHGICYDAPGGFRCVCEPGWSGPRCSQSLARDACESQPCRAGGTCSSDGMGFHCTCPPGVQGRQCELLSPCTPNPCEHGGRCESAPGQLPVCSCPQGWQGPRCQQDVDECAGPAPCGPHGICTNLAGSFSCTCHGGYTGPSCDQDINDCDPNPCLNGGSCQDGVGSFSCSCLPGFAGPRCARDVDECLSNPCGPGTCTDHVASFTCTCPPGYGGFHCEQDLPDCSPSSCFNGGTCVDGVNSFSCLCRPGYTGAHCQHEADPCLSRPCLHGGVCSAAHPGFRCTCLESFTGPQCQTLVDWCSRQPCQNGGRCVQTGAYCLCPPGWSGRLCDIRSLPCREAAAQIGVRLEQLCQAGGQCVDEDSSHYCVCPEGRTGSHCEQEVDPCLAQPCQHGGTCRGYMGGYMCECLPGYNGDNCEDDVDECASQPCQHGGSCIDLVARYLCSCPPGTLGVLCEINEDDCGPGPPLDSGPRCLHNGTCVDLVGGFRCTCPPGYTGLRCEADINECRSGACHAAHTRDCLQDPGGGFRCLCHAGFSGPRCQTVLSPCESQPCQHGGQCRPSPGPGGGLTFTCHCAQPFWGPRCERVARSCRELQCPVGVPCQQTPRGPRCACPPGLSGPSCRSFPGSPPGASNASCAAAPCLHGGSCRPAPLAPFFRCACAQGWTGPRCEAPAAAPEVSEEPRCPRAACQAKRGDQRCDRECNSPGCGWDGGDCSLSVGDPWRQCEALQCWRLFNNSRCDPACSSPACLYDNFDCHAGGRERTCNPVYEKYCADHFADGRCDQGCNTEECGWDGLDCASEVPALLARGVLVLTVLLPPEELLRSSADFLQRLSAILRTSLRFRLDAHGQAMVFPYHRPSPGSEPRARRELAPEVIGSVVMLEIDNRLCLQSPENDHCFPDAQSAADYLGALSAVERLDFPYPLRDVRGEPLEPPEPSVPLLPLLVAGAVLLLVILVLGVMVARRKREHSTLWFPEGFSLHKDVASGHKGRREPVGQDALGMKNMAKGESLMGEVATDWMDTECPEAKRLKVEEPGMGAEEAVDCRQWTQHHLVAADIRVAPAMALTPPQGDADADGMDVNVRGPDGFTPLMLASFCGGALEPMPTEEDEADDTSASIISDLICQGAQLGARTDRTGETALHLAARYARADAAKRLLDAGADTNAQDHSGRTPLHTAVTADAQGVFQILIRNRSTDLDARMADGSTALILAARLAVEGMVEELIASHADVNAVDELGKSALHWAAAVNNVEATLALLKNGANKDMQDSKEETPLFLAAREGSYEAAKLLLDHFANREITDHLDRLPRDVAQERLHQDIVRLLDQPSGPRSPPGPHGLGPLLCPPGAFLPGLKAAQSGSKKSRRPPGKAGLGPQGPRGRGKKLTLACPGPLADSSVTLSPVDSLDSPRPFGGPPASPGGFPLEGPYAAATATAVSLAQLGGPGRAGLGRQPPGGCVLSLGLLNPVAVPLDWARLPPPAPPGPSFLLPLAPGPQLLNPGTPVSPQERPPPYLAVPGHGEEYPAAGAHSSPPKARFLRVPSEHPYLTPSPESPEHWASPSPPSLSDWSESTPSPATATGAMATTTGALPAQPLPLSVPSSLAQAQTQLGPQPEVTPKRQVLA

[10] = small-molecule microarray binders of probe aEGFR, primary screen, biochemical, biotinylated probe, 635/667 nm fluorescence (AID 1097); details: higher = more signal;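 note: probe is a biotinylated anti-EGFR antibody binding compounds printed on slides; score combines fluorescence near 667 nm and signal to noise of each spot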

SMILES | composite z-score [1] | z-score [2] | z-score [3] | z-score [4] | composite z-score [5] | z-score [6] | composite z-score [7] | composite z-score [8] | composite z-score [9] | composite z-score [10]
COC(=O)C1=C2N(Cc3ccccc3)C(C)=C(C(=O)OC)[C@@H](c3ccccc3)N2C(=O)[C@](O)(C(=O)OC)C1 | 0.691 and 0.144 | -0.149 (inactive) and -0.0628 (inactive) | -0.925 (inactive) and -0.134 (inactive) | -1.34 (inactive) and -0.299 (inactive) | 1.8 and -0.466 | 0.788 (inactive) and -0.0132 (inactive) | -0.142 and -0.235 | 1.14 and 0.796 | 0.81 and 0.263 | -0.142 and -0.133
COc1ccc(-c2ccc3c(n2)CCCN3CC(O)CN2CCCc3nc(-c4ccc(Br)cc4)ccc32)cc1 (stereo not given) | 1.47 and -0.0348 | 0.0467 (inactive) and -0.621 (inactive) | -0.665 (inactive) and 0.124 (inactive) | -2.52 (inactive) and -1.64 (inactive) | 1.24 and 0.778 | 0.0393 (inactive) and 0.816 (inactive) | 0.351 and 0.141 | 0.348 and 0.245 | 0.877 and 0.491 | 0.181 and 0.106
CCN1C(=O)[C@H]2[C@H]3[C@H](O)[C@H](O)CC(=NOC)[C@@H]3CC[C@H]2C1=O | -1.1 | -0.285 (inactive) | -1.9 (inactive) | -0.495 (inactive) | -0.27 | 0.525 (inactive) | -0.0192 | 0.178 | -0.065 | -0.0581
C=CCN(Cc1ccccc1)C(=O)C(c1cccs1)N(C(=O)/C=C\C(=O)O)c1ccc(CCO)cc1 (stereo not given) | -0.0611 and -0.636 | -0.0499 (inactive) and -0.0798 (inactive) | -0.0594 (inactive) and 0.33 (inactive) | -0.184 (inactive) and 0.0995 (inactive) | 3.59 and 1.9 | 0.478 (inactive) and -0.0137 (inactive) | -0.0927 and -0.205 | -2.05 and -1.63 | -1.46 and -0.922 | -0.239 and -0.321
CC(C)=NOCc1ccc(-c2cn([C@@H]3COC[C@H]3O)nn2)cc1 | -0.253 | 0.279 (inactive) | 0.132 (inactive) | -0.738 (inactive) | 0.226 | 0.484 (inactive) | 0.0434 | 0.485 | -0.328 | -0.0025
C=C[C@@H](C)[C@@H](O)c1ccc(O)c2ccccc12 | -1.15 and -0.5 | -5.87 (inactive) and -14.6 (active) | -19.1 (active) and -19.4 (active) | 3.53 (inactive) and 5.23 (inactive) | -0.414 and 0.384 | -0.113 (inactive) and 1.61 (inactive) | -0.239 and -0.107 | -0.803 and -0.326 | -1.25 and -0.933 | -0.321 and -0.314
Cc1ccc(S(=O)(=O)N[C@@H]2COC(=O)CC=C[C@@H](C)[C@@H]3C=C[C@H](O)[C@@H](COC(=O)CC=C[C@H]2C)O3)cc1 | 0.438 and 0.385 | -0.147 (inactive) and -0.184 (inactive) | -0.349 (inactive) and -0.549 (inactive) | -0.564 (inactive) and -0.784 (inactive) | -0.0372 and -0.0592 | 0.651 (inactive) and -0.667 (inactive) | -0.185 and -0.162 | 0.902 and 0.305 | -0.0571 and 0.584 | -0.072 and -0.112
C=CCN(C(=O)C1N(C(C)(C)CO)C(=O)C2C(C(=O)O)C3C=CC21O3)C(C)(C)C (stereo not given) | -0.805 and -0.846 | 0.69 (inactive) and 1.34 (inactive) | 0.53 (inactive) and 0.365 (inactive) | 0.961 (inactive) and 1.35 (inactive) | -0.139 and 1.91 | -0.0599 (inactive) and 0.474 (inactive) | 0.003 and 0.146 | -2.82 and -3.2 | -1.74 and -1.4 | -0.347 and -0.228
CC(C)C(=O)N[C@@H]1CCCN1C(=O)C=Cc1ccccc1 | 0.731 | -0.91 (inactive) | -0.0986 (inactive) | -0.307 (inactive) | 0.783 | 1.03 (inactive) | -0.14 | 0.783 | 0.786 | 0.0289
CCCNC(=O)OC[C@H]1O[C@H](CCON=C(C)CCC(=O)OC[C@H]2O[C@H](C#Cc3ccccc3)C=C[C@@H]2Oc2ccc(C)cc2)C=C[C@@H]1Oc1ccc(OC)cc1 | -0.164 | -0.142 (inactive) | -0.0152 (inactive) | 0.794 (inactive) | -0.575 | 0.165 (inactive) | -0.251 | -0.346 | -0.574 | -0.12
COC(=O)C1=C(C)N(Cc2ccccc2)C2=C3C(=O)N(c4ccccc4)C(=O)[C@@H]3[C@@](O)(C(=O)OC)C(=O)N2[C@@H]1c1ccccc1 | 0.345 and 1.13 | 0.286 (inactive) and -1.22 (inactive) | -1.52 (inactive) and -2.29 (inactive) | -1.18 (inactive) and -1.1 (inactive) | 0.806 and 1.46 | 0.117 (inactive) and 1.24 (inactive) | -0.0736 and -0.0453 | 0.608 and 0.455 | 0.54 and 1.04 | -0.0125 and -0.0534
CC(C)[Si]1(C(C)C)OCc2cc(C3CC3)nc(CCc3ccccc3)c21 | -0.834 and 0.139 | 0.289 (inactive) and 0.35 (inactive) | -1.32 (inactive) and 0.134 (inactive) | 0.725 (inactive) and 0.474 (inactive) | -0.597 and 0.259 | -0.102 (inactive) and -1.01 (inactive) | -0.22 and -0.0956 | -0.27 and 0.258 | -0.149 and 0.351 | -0.109 and -0.0147
COC(=O)[C@@]1(Cc2ccc(F)cc2)[C@H]2c3cc(C(=O)N4CCCC4)n(Cc4c(CO)[nH]cc(C)c4=O)c3C[C@H]2CN1C(=O)c1ccccc1 | 0.519 and 0.355 | 0.786 (inactive) and 1.14 (inactive) | 1.36 (inactive) and 1.39 (inactive) | 0.925 (inactive) and 1.59 (inactive) | 3.29 and 3.28 | -0.633 (inactive) and -0.87 (inactive) | 1.33 and 0.155 | 0.0162 and -0.629 | 0.335 and 0.422 | 0.985 and 0.0594
C=CCN(Cc1ccccc1)C(=O)C(c1cccs1)N(C(=O)/C=C\C(=O)O)c1c(Cl)cccc1CO (stereo not given) | -0.716 and -1.9 | 0.506 (inactive) and -0.555 (inactive) | 0.172 (inactive) and 0.261 (inactive) | 0.23 (inactive) and -0.457 (inactive) | -1.36 and -0.736 | 2.07 (inactive) and -0.369 (inactive) | -0.128 and -0.121 | -2.28 and -3.61 | -1 and -1.49 | -0.252 and -0.359
C[C@@H]1CN2[C@@H](CC[C@@H](C)[C@@H]2c2ccc(Br)cc2)C(=O)O1 | -0.477 and -0.0962 | 0.327 (inactive) and -1.72 (inactive) | 0.398 (inactive) and -0.794 (inactive) | 1.74 (inactive) and -0.538 (inactive) | -0.625 and 0.0053 | 0.0454 (inactive) and 0.082 (inactive) | -0.166 and -0.18 | 0.0137 and 0.546 | -0.307 and -0.733 | -0.111 and -0.154
CC(CO)N1C(=O)[C@@H]2C3C(=O)OCCC=C[C@H]3OC23C=CCN(c2ccc4ccccc4c2)C(=O)[C@@H]13 (stereo not given in full) | 0.6 and -0.266 | 1.09 (inactive) and -1.28 (inactive) | -0.169 (inactive) and -1.95 (inactive) | 0.127 (inactive) and -0.589 (inactive) | 3.39 and 0.763 | -0.138 (inactive) and -0.757 (inactive) | -0.116 and -0.192 | -0.571 and -0.51 | 0.259 and 0.0899 | -0.324 and -0.343
O=c1n(-c2ccccc2)c(=O)n2n1CC[C@@H]1C(=NOC[C@@H](O)COCc3ccco3)[C@H]3O[C@H]3[C@@H](O)[C@@H]12 | 1.23 and -0.267 | -0.188 (inactive) and 0.0291 (inactive) | -0.7 (inactive) and 0.498 (inactive) | 0.0488 (inactive) and 0.801 (inactive) | 0.264 and -1.26 | -0.517 (inactive) and 0.0684 (inactive) | -0.107 and -0.0797 | 1.06 and 0.325 | 0.827 and -0.585 | -0.139 and -0.0512
C=CCN(C(=O)C1N(CCCCCCO)C(=O)C2C(C(=O)O)C3C=CC21O3)c1ccc(OC)cc1 (stereo not given) | -0.176 and -1.86 | -0.943 (inactive) and -0.7 (inactive) | -2.12 (inactive) and -1.62 (inactive) | -1.2 (inactive) and -0.708 (inactive) | 3.53 and 3.04 | 2.3 (inactive) and 1.01 (inactive) | 0.259 and 0.337 | -2.89 and -3.12 | -0.602 and -1.35 | -0.267 and -0.241
C[N+](C)(C)CCCCCCNC(=O)[C@@H]1C[C@@H]2C(=O)N[C@@H](CCCC[N+](C)(C)C)C(=O)N2[C@@H]1c1ccc(O)cc1 | 1 and 1.3 | 0.272 (inactive) and 0.534 (inactive) | 0.352 (inactive) and 0.356 (inactive) | 0.02 (inactive) and 0.327 (inactive) | 0.611 and 2.02 | 0.392 (inactive) and -0.176 (inactive) | -0.0356 and -0.117 | 1.21 and 1.28 | 0.643 and 0.994 | -0.122 and -0.128
C=CCN(CCCC)C(=O)C1N(C(C)(C)CO)C(=O)C2C(C(=O)O)C3C=CC21O3 (stereo not given) | -0.278 and -1.01 | -0.412 (inactive) and 0.0394 (inactive) | 0.0945 (inactive) and 0.0925 (inactive) | -0.626 (inactive) and -0.302 (inactive) | -0.523 and -0.805 | -0.21 (inactive) and -0.367 (inactive) | -0.223 and -0.124 | -2.07 and -1.17 | -0.732 and -0.74 | -0.23 and -0.336
C=C[C@H](OC)[C@@H](O)c1ccc(O)c(F)c1 | -1.12 and -0.749 | -0.603 (inactive) and 0.106 (inactive) | -0.0898 (inactive) and -0.311 (inactive) | -1.17 (inactive) and -0.327 (inactive) | -0.93 and -0.808 | -0.853 (inactive) and 0.238 (inactive) | -0.0992 and -0.215 | -2.38 and -1.6 | -1.42 and -1.23 | -0.435 and -0.387
CO[C@H]1COC(=O)CC=C[C@@H](C)COC(=O)[C@H](CCSC)NC(=O)CC=C[C@@H]1C | 1.55 and 1.54 | 0.833 (inactive) and -0.697 (inactive) | -0.201 (inactive) and -0.712 (inactive) | 0.35 (inactive) and -0.862 (inactive) | -0.649 and -1.15 | 0.32 (inactive) and -0.145 (inactive) | -0.114 and -0.0629 | 1.64 and 2.04 | 0.593 and 0.59 | 0.49 and 0.59
